Assay results published in PubChem BioAssay AID623992 (NMMLSC, 2012).
Measured potencies and affinities stand elsewhere. Calls of active or inactive are those of the source.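 The calls were made as follows: active = compounds whose fitted half-maximal effective concentration for blocking dye efflux is below 100 µM; inactive = the rest.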

Target: Benomyl/methotrexate resistance protein (Candida albicans) (UniProt P28873)
Assay: CaMdr1 efflux pump inhibitor potency, dose response, singleplex, Cherry Pick2 set (AID 623992)
Settings: S. cerevisiae AD/CaMDR1, Nile Red efflux, flow cytometry; series mostly up to 100 µM; efflux inhibition response: at the top concentration

Benomyl/methotrexate resistance protein (Candida albicans), sequence (P28873 whole entry, looked up): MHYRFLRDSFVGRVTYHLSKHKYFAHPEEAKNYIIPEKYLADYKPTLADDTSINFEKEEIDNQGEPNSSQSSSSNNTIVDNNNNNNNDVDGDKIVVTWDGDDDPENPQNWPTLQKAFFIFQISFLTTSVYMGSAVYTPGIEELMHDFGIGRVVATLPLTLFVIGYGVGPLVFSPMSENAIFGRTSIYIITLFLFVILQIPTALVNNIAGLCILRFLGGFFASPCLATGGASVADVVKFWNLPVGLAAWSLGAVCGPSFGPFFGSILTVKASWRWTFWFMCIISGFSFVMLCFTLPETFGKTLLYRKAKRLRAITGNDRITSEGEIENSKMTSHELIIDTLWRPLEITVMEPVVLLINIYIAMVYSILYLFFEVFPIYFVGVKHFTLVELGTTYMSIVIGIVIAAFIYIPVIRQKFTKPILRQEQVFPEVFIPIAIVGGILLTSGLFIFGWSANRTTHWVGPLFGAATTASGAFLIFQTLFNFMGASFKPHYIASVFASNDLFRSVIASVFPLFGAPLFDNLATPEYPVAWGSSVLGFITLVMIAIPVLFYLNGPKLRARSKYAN

Efflux inhibition response, inactive:
COc1ccc(CCOC(=O)c2ccc(N)c([N+](=O)[O-])c2)cc1 -0.87%, O=C(C[n+]1cc(-c2ccccc2)n2c1CCC2)N1c2ccccc2Sc2ccccc21 -0.58%, NS(=O)(=O)c1ccc(N2N=C(c3ccc(Br)cc3)CC2c2ccc(F)cc2)cc1 (stereo unspecified) -1.21%, CCCCCc1cc(=O)oc2c(C(CCN3CCCC(C)C3)c3ccc(N(C)C)cc3)c(OC)cc(OC)c12 (stereo unspecified) -1.98%, CCO[C@@H]1OC(C(=O)Nc2ccccc2)=C[C@H](c2ccccc2)[C@H]1CCCO -1.21%, CCc1ccc(C2=NN(c3ccc(S(N)(=O)=O)cc3)C(c3ccc(F)cc3)C2)cc1 (stereo unspecified) -1.79%, Cc1ccc2c(c1)[C@H]1[C@H](CO2)[C@H](c2ccccc2)[C@]2(C)C(=O)Nc3cc(F)c(F)cc3C(=O)N12 -0.45%, COc1ccc2nc(NC(=O)c3cccs3)sc2c1 -1.21%, CC(C)C(=O)N1CCC2(CC1)Oc1ccc(Cl)cc1C(=O)C21CC(c2ccc(Cl)cc2)=NO1 (stereo unspecified) 22.3%, NC1=NC[C@H](Cc2ccccc2)N1CCCCC1CCCCC1 -0.87%, O=C(C1CCC(CNc2nc(=S)[nH]c3ccccc23)CC1)N1CCN(c2ccc(F)cc2)CC1 (stereo unspecified) -1.48%, Cc1ccc(C2CC(c3ccccc3)=NN2c2ccc(S(N)(=O)=O)cc2)cc1 (stereo unspecified) -2.43%, Cc1ccc(CNC(=O)C2CCC(CNc3nc(=S)[nH]c4ccccc34)CC2)cc1 (stereo unspecified) -0.77%, O=C(Nc1ccccc1)C1=C[C@@H](c2ccc(C(F)(F)F)cc2)C[C@@H](OCCCCO)O1 0.5%, O=C(C[n+]1cc(-c2ccc(F)cc2)n2c1CCC2)N1c2ccccc2Sc2ccccc21 -0.76%, Cc1ccc(C)c(N2CCN(C(=O)C3CCCN(c4ncnc5c4nc4n5CCCCC4)C3)CC2)c1 (stereo unspecified) -0.53%, COc1ccc(C2CC(c3ccccc3)=NN2c2ccc(S(N)(=O)=O)cc2)cc1 (stereo unspecified) -1.14%, CCCCCCCCCC[N+](C)(C)CC/C=C1/c2ccccc2Sc2ccc(Cl)cc21 405%, COc1ccc(C2CC(c3cccc(OC)c3)=NN2c2ccc(S(N)(=O)=O)cc2)cc1 (stereo unspecified) -2.33%, Cc1cccc2sc(N(CCCN(C)C)C(=O)c3ccc(Cl)s3)nc12 -0.58%, COc1ccccc1C(=O)OCCc1ccccc1 -0.58%, Cc1ccc(O)c(C(=O)c2cnc3c(c2)CN(C)C(=O)N3)c1 0.89%, O=C(Nc1ccccc1)C1=C[C@@H](c2ccc(Br)cc2)C[C@@H](OCCCCO)O1 -1.31%, O=C(CSc1nnc(Cc2cccs2)n1Cc1ccco1)Nc1cccc(Cl)c1 -1.55%, COc1ccc(OC)c2sc(NC(=O)c3ccc(Br)s3)nc12 -0.25%, N#CC(C(=O)NCc1ccccc1)c1nc2ccccc2nc1N1CCCC1 (stereo unspecified) -0.29%, NC1=NC[C@@H](Cc2ccc(O)cc2)N1CCCCC1CCCCC1 -0.9%, CN1Cc2cc(C(=O)c3ccccc3O)cnc2NC1=O -1.55%, C[C@H](CO)N1C[C@H](C)[C@@H](CN(C)S(=O)(=O)c2ccccc2)Oc2c(NC(=O)Nc3ccccc3)cccc2C1=O 51.3%

outcome, inactive:
COc1ccc(CNC(=O)C(C#N)c2nc3ccccc3nc2N2CCN(C)CC2)cc1 (stereo unspecified), CCCCN1Cc2cc(C(=O)c3cc(F)ccc3O)cnc2NC1=O
